The results in this text go back to the supplement of paper PMC6522484.

± gives the standard deviation of the averaged measurements.

In one experiment the test system is DLD1. In words: cell viability (CellTiter-Glo) relative to plate median (fraction of plate median); higher = more viable cells. Conditions: 10 µM; treatment time 24 h; reporter: 7TFP. Summed up: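 In 384-well plates, colorectal cancer lines with stable lentiviral 7TFP or TCF4/Wnt firefly luciferase reporters were seeded and, 24 h later, given kinase inhibitor library compounds at a final 10 µM for 24 h. A Tecan F500 reader measured firefly luciferase on one plate and CellTiterGlo on a parallel plate. Reported figures are two-replicate means of well signals normalised to the plate median, computed additively in webcellHTS2 without log transformation.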
For orientation: Cellular ATP, detected with luciferase, serves as a proxy for viable cell number.
Compound `Cc1ccc(F)c(NC(=O)Nc2ccc(-c3cccc4[nH]nc(N)c34)cc2)c1` [Linifanib (ABT-869)] returned a cell viability of 0.833 ± 0.063.

Compound `N#CC(=C(/N)Sc1ccccc1N)/C(C#N)=C(\N)Sc1ccccc1N` registered a cell viability of 1.08 ± 0.064.

Consider `c1cncc(CN2CCC(n3ncc4c(N5CCOCC5)nc(-c5ccc6[nH]ccc6c5)nc43)CC2)c1`, for which the cell viability came to 0.992 ± 0.17.

The compound `CCn1c(-c2nonc2N)nc2c(C#CC(C)(C)O)ncc(OC[C@H]3CCCNC3)c21` had a cell viability of 0.909 ± 0.074.

Staying with this experiment, now noted: 10 µM; treatment time 24 h; reporter: TCF4/Wnt.
Compound `CC(C)(C)c1cc(/C=C(\C#N)C(N)=S)cc(C(C)(C)C)c1O` [Tyrphostin AG 879 (AG 879)] displayed a cell viability of 0.911 ± 0.098.

As to `C=CC(=O)Nc1cc2c(Nc3ccc(F)c(Cl)c3)ncnc2cc1OCCCN1CCOCC1` [CI-1033 (Canertinib)], the cell viability was 0.854 ± 0.068.

As for `NCC(=O)Nc1ccc(-n2nc(C(F)(F)F)cc2-c2ccc3c(ccc4ccccc43)c2)cc1`, the cell viability was found to be 0.998 ± 0.14.

The compound `COc1ccc(-c2cc3c(C)nc(N)nc3n([C@H]3CC[C@H](OCCO)CC3)c2=O)cn1` gave a cell viability of 0.944 ± 0.028.

`Clc1ccc(C2(c3ccc(-c4cn[nH]c4)cc3)CCNCC2)cc1` came in with a cell viability of 1.08 ± 0.028.

Compound `C[S+]([O-])c1ccc(-c2nc(-c3ccc(F)cc3)c(-c3ccncc3)[nH]2)cc1` (centres undefined) displayed a cell viability of 1.02 ± 0.028.

In the case of `C=CC(=O)Nc1ccc2ncnc(Nc3ccc(OCc4cccc(F)c4)c(Cl)c3)c2c1`, the cell viability was 1.06 ± 0.085.

Consider `CCn1nnc2c(N3CCOCC3)nc(-c3ccc(NC(=O)Nc4ccc(C(=O)N5CCN(C)CC5)cc4)cc3)nc21`, for which the cell viability was determined as 1.09 ± 0.092.

`O=c1cc(N2CCOCC2)oc2c(-c3cccc4c3sc3ccccc34)cccc12` had a cell viability of 0.964 ± 0.052.

As to `Cc1cnc(Nc2ccc(N3CCN(C)CC3)cc2)nc1Nc1cccc(S(=O)(=O)NC(C)(C)C)c1`, the cell viability came out at 0.912 ± 0.18.

Turning to `COc1ccc(S(=O)(=O)N(C(C)=O)c2ccccc2/C=C/c2cc[n+]([O-])cc2)cc1`, the cell viability was found to be 1.17 ± 0.14.

The compound `COc1cc2ncnc(Nc3ccc(F)c(Cl)c3)c2cc1OCCCN1CCOCC1` [Gefitinib (Iressa)] gave a cell viability of 0.968 ± 0.021.

In the case of `CN1CCN(c2cccc(Nc3nc4c(-c5ccc(S(C)(=O)=O)cc5)cccn4n3)c2)CC1`, the cell viability amounted to 0.896 ± 0.042.

`CC(=O)Nc1nc(C)c(-c2ccc(Cl)c(S(=O)(=O)NCCO)c2)s1` returned a cell viability of 0.947 ± 0.0014.

As for `CCC[C@H](NC(=O)/C(C#N)=C/c1cccc(Br)n1)c1ccccc1`, the cell viability came out at 0.532 ± 0.038.

`CCS(=O)(=O)c1cccc(-c2cc(C(=O)NC3CCN(C)CC3)c(C)c3[nH]c4ncc(C)cc4c23)c1` returned a cell viability of 1.1 ± 0.057.

`CC(C)n1nc(-c2ccc3oc(N)nc3c2)c2c(N)ncnc21`: the cell viability was 0.916 ± 0.016.

The compound `COc1cc2c(N3CCN(C(=O)Nc4ccc(OC(C)C)cc4)CC3)ncnc2cc1OCCCN1CCCCC1` [Tandutinib (MLN518)] gave a cell viability of 1.1 ± 0.085.

The compound `O=C1NC(=O)C(c2ccccc2[N+](=O)[O-])=C1Nc1ccc(O)c(Cl)c1` showed a cell viability of 1.07 ± 0.035.

On to `COc1cccc(-c2cc(=O)c3ccccc3o2)c1N`, for which the cell viability was 1.025 ± 0.0071.

The compound `Cc1ccc(NC(=O)c2ccc(CN3CCN(C)CC3)cc2)cc1Nc1nccc(-c2cccnc2)n1` [Imatinib (Gleevec)] had a cell viability of 1.035 ± 0.0071.

Compound `COc1cc2c(Nc3ccc(NC(=O)c4ccccc4)cc3)ncnc2cc1OCCCN1CCOCC1` yielded a cell viability of 0.872 ± 0.042.

`CC(C)CC(=O)Nc1n[nH]c2c1CN(C(=O)C1CCN(C)CC1)C2(C)C` came in with a cell viability of 1.27 ± 0.15.

`CNC(=O)Nc1ccc(-c2nc(N3CC4CCC(C3)O4)c3cnn(C4CCC5(CC4)OCCO5)c3n2)cc1` gave a cell viability of 0.998 ± 0.045.

Regarding `CCOc1cc2ncc(C#N)c(Nc3ccc(OCc4ccccn4)c(Cl)c3)c2cc1NC(=O)/C=C/CN(C)C` [Neratinib (HKI-272)], the cell viability worked out at 0.877 ± 0.1.

On to `N#CCNC(=O)c1ccc(-c2ccnc(Nc3ccc(N4CCOCC4)cc3)n2)cc1`, for which the cell viability turned out to be 1.12 ± 0.021.

`Cc1ncc(-c2ccnc(Nc3ccc(S(C)(=O)=O)cc3)n2)n1C(C)C` yielded a cell viability of 1.32 ± 0.099.

`O=C(O)c1ccc2c(c1)nc(Nc1cccc(Cl)c1)c1ccncc12` [cx-4945 (Silmitasertib)] showed a cell viability of 0.955 ± 0.079.

Take `CC(=O)Nc1cccc(-n2c(=O)n(C3CC3)c(=O)c3c(Nc4ccc(I)cc4F)n(C)c(=O)c(C)c32)c1`: the cell viability came out at 1.29 ± 0.13.

The compound `Nc1ncnc2c1c(-c1cccc(OCc3ccccc3)c1)cn2C1CC(CN2CCCC2)C1` (centres undefined) showed a cell viability of 0.809 ± 0.088.

For the compound `COc1cc2c(Oc3ccc(NC(=O)C4(C(=O)Nc5ccc(F)cc5)CC4)cc3F)ccnc2cc1OCCCN1CCOCC1`, the cell viability is 0.875 ± 0.042.

`CCN1CCN(c2ccc(Nc3cc(N(C)C(=O)Nc4c(Cl)c(OC)cc(OC)c4Cl)ncn3)cc2)CC1` returned a cell viability of 1.06 ± 0.071.

`Cc1[nH]c(/C=C2\C(=O)Nc3ccccc32)c(C)c1CCC(=O)O` had a cell viability of 0.997 ± 0.061.

Take `CN1CCN(c2ccc3nc(-c4c(N)c5c(F)cccc5[nH]c4=O)[nH]c3c2)CC1` [Dovitinib Dilactic acid (TKI258 Dilactic acid)]: the cell viability amounted to 0.956 ± 0.041.

With `Cc1[nH]c(/C=C2\C(=O)Nc3ccc(S(=O)(=O)Cc4c(Cl)cccc4Cl)cc32)c(C)c1C(=O)N1CCC[C@@H]1CN1CCCC1`, the cell viability turned out to be 0.648 ± 0.43.

`COc1cc(Nc2ncc(F)c(Nc3ccc4c(n3)NC(=O)C(C)(C)O4)n2)cc(OC)c1OC` [R406(free base)] returned a cell viability of 0.99 ± 0.085.

`Cc1ccc(F)c(NC(=O)Nc2ccc(-c3cccc4[nH]nc(N)c34)cc2)c1` [Linifanib (ABT-869)] returned a cell viability of 0.948 ± 0.1.

`N#CC(=C(/N)Sc1ccccc1N)/C(C#N)=C(\N)Sc1ccccc1N` registered a cell viability of 1.003 ± 0.0099.

As for `c1cncc(CN2CCC(n3ncc4c(N5CCOCC5)nc(-c5ccc6[nH]ccc6c5)nc43)CC2)c1`, the cell viability turned out to be 0.9595 ± 0.005.

Turning to `CCn1c(-c2nonc2N)nc2c(C#CC(C)(C)O)ncc(OC[C@H]3CCCNC3)c21`, the cell viability is 0.954 ± 0.065.
